We go through nine molecules from PubChem BioAssay (EPA / NIEHS).

Test [1] has as its target Aryl hydrocarbon receptor (Homo sapiens) (UniProt P35869). Nature of the test: ATG_Ahr_CIS: Attagene CIS-FACTORIAL HepG2 Assay for human Aryl Hydrocarbon Receptor (Ahr) (AID 2282930; active = hit-call score of the fitted dose curve at least 0.9, where 1 is the maximum; inactive = score below 0.9). To be noted: HepG2 AhR cis-factorial reporter transcription; actives raise or lower the signal. An outline of the steps: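 Following 24 h of chemical dosing, transfected HepG2 liver cells with cis-driven reporter units were lysed for RNA; reporter mRNA was quantified via RT-PCR and capillary electrophoresis, and responses fitted bidirectionally from DMSO.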

The nature of test [2]: ATG_E_Box_CIS: Attagene CIS-FACTORIAL HepG2 Assay for human Enhancer Box (E-box) (AID 2282936; active = hit-call score of the fitted dose curve at least 0.9, where 1 is the maximum; inactive = score below 0.9). To be noted: HepG2 E-box cis-reporter transcription, actives raise or lower the signal. An outline of the steps: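 Endogenous transcription factor activity was sensed in human HepG2 liver cells through transfected cis-promoter reporter units. After 24 h of dosing, total RNA was reverse-transcribed and reporter cDNA resolved by capillary electrophoresis.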

Test [3] in a line: ATG_M_61_CIS: Attagene CIS-FACTORIAL HepG2 Assay for M61 Transcription Factor (Internal Marker) (AID 2282937; active = hit-call score of the fitted dose curve at least 0.9, where 1 is the maximum; inactive = score below 0.9). Conditions: HepG2 Attagene CIS-FACTORIAL M61 internal marker reporter; actives raise or lower the signal. In short, it runs like this:
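Multiplexed reporter mRNA assay, HepG2 human hepatoma cells, 24 h treatment. Signal: FAM-labelled, HpaI-digested RT-PCR fragments by CE. Fit: bidirectional, baseline DMSO.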

Test [4] in a line: ATG_GRE_CIS: Attagene CIS-FACTORIAL HepG2 Assay for human Glucocorticoid Response Elements (GRE) (AID 2282947; active = hit-call score of the fitted dose curve at least 0.9, where 1 is the maximum; inactive = score below 0.9). Conditions: HepG2 GRE cis-reporter, Attagene multiplex mRNA; actives raise or lower the signal. In short, it runs like this:
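Cells (HepG2) bearing transfected cis-promoter reporter transcription units were treated with chemical for 24 hours. Reporter mRNA was measured via RT-PCR with capillary electrophoresis, and activity was fitted in both directions relative to DMSO.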

A short description of test [5]: ATG_PBREM_CIS: Attagene CIS-FACTORIAL HepG2 Assay for human Phenobarbital-responsive Enhancer Module (PBREM) (AID 2282955; active = hit-call score of the fitted dose curve at least 0.9, where 1 is the maximum; inactive = score below 0.9). Conditions: HepG2 PBREM cis-reporter, Attagene multiplexed transcription; actives raise or lower the signal. An outline of the steps: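 Multiplexed cis-reporter readout in human hepatoma HepG2 cells; PBREM-regulated transcript quantified after 24 h exposure by fluorescent RT-PCR fragment analysis. Signal changes up or down fitted relative to DMSO.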

A short description of test [6]: ATG_M_19_TRANS: Attagene TRANS-FACTORIAL HepG2 Assay for M19 Transcription Factor (Internal Marker) (AID 2282974). To be noted: HepG2 Attagene TRANS-FACTORIAL M19 internal marker reporter. An outline of the steps:
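Multiplexed TRANS format: HepG2 liver cells bearing transient GAL4-UAS reporter units, chemical treatment 24 h, reporter transcripts quantified by RT-PCR plus capillary electrophoresis. DMSO defines baseline.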

Test [7] is described as follows: ATG_M_06_TRANS: Attagene TRANS-FACTORIAL HepG2 Assay for M06 Transcription Factor (Internal Marker) (AID 2282983).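 Also: reporter transcript level by RT-PCR then capillary electrophoresis fluorescence.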 Conditions: HepG2 Attagene TRANS M06 internal marker reporter. An outline of the steps:
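Background control endpoint: reporter mRNA from transiently transfected HepG2 after 24 h dosing, detected by RT-PCR with capillary electrophoresis fluorescence. Analysed for gain versus DMSO.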

Test [8] can be described thus: ATG_M_32_TRANS: Attagene TRANS-FACTORIAL HepG2 Assay for M32 Transcription Factor (Internal Marker) (AID 2282984).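 Also: transcript level of a background control reporter unit measured by RT-PCR and capillary electrophoresis.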 Conditions: HepG2 Attagene TRANS M32 internal marker reporter. An outline of the steps: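 After 24 h dosing of transfected HepG2 cells, total RNA was reverse-transcribed, reporter sequences PCR-amplified, 6-FAM labelled by primer extension and HpaI-digested before capillary electrophoresis. Signal increase over DMSO was fitted.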

Test [9] in a line: ATG_NFI_CIS: Attagene CIS-FACTORIAL HepG2 Assay for human Nuclear Factor I (NFI) (AID 2282989; active = hit-call score of the fitted dose curve at least 0.9, where 1 is the maximum; inactive = score below 0.9). Conditions: HepG2 cis-regulatory reporter, NFI response element transcription; actives raise or lower the signal. In short, it runs like this: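 Read-out: reporter mRNA via RT-PCR plus capillary electrophoresis with fluorescence detection. Transiently transfected HepG2 (endogenous TF activity on cis promoters), 24 h compound exposure; gain or loss of signal fitted against DMSO.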

For test [10], the target named is Cellular tumor antigen p53 (Homo sapiens) (UniProt P04637). Briefly: TOX21_p53_BLA_p5_ratio: Tox21 HCT-116 p53 Agonism Beta-lactamase Assay, Ratio, Phase 5 (AID 2283599). In short, it runs like this: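 HCT-116 cells carrying a p53-inducible beta-lactamase reporter were seeded at 4000 cells/well and dosed after 5 h with compound in DMSO (217-fold dilution). After 16 h at 37C, CCF4-AM substrate was added for 2 h, and the 460/530 nm emission ratio was scored as gain-of-signal versus DMSO.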

For test [11] the target is unchanged. Nature of the test: TOX21_p53_BLA_p4_ratio: Tox21 HCT-116 p53 Agonism Beta-lactamase Assay, Ratio, Phase 4 (AID 2283601). An outline of the steps: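 HCT116 cells carrying an inducible beta-lactamase reporter were plated at 4000 cells/well, rested 5 h, then exposed to compounds in DMSO (217-fold dilution) for 16 h at 37C. CCF4-AM substrate was loaded 2 h at room temperature; 460/530 nm emission ratio scored gain-of-signal versus DMSO.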

The target in test [12] is Hypoxia-inducible factor 1-alpha (Homo sapiens) (UniProt Q16665). Nature of the test: ATG_HIF1a_CIS: Attagene CIS-FACTORIAL HepG2 Assay for human Hypoxia Inducible Factor 1 (HIF1A) (AID 2282951; active = hit-call score of the fitted dose curve at least 0.9, where 1 is the maximum; inactive = score below 0.9). To be noted: HepG2 Attagene cis-factorial HIF1a reporter transcription; actives raise or lower the signal. In short, it runs like this:
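Cis-element reporter constructs were transiently transfected into HepG2 cells, which were treated for 24 h; reporter RNA was reverse-transcribed, amplified, labelled and resolved by capillary electrophoresis.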

Test [13] in a line: ATG_PPRE_CIS: Attagene CIS-FACTORIAL HepG2 Assay for human Peroxisome Proliferator-activated Response Element (PPRE) (AID 2282958; active = hit-call score of the fitted dose curve at least 0.9, where 1 is the maximum; inactive = score below 0.9). Conditions: HepG2 PPRE cis-element reporter, Attagene transcription factor profiling; actives raise or lower the signal. In short, it runs like this:
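DMSO served as negative control and baseline for bidirectional curve fitting. Signal came from PPRE-regulated reporter mRNA in HepG2 cells, measured 24 h post-dosing by RT-PCR, 6-FAM primer extension and capillary electrophoresis.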

For test [14], the target named is Peroxisome proliferator-activated receptor gamma (Homo sapiens) (UniProt P37231). Briefly: ATG_PPARg_TRANS: Attagene TRANS-FACTORIAL HepG2 Assay for human Peroxisome Proliferator-activated Receptor-gamma (PPARg) (AID 2283007). In short, it runs like this: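 Chimeric NR-Gal4 transactivation is measured in transiently transfected HepG2 cells by reporter mRNA induction at 24 h. Detection uses RT-PCR with fluorescent labelling and capillary electrophoresis; DMSO defines baseline.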

Test [15] addresses human Retinoid X Receptor beta (RXRb), RXRB (gene 6257) (UniProt P28702). Nature of the test: ATG_RXRb_TRANS: Attagene TRANS-FACTORIAL HepG2 Assay for human Retinoid X Receptor beta (RXRb) (AID 2283013). In short, it runs like this: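 Chimeric receptor-Gal4 activity was assessed in transiently transfected human HepG2 cells after 24 h exposure. Transcripts from GAL4-UAS reporters were quantified by fluorescent RT-PCR and capillary electrophoresis, with DMSO as negative control and baseline.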

Test [16] has as its target Cellular tumor antigen p53 (Homo sapiens) (UniProt P04637). Nature of the test: TOX21_p53_BLA_p2_ratio: Tox21 HCT-116 p53 Agonism Beta-lactamase Assay, Ratio, Phase 2 (AID 2283592). An outline of the steps:
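Plated HCT116 p53-bla cells (4000/well) received compound after 5 h, then 16 h at 37C/5% CO2. CCF4-AM added, 2 h RT. Ratio of 460 to 530 nm emission taken as the p53 reporter signal.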

A short description of test [17]: TOX21_p53_BLA_p5_viability: Viability Assessment in the Tox21 HCT-116 p53 Agonism Beta-lactamase Assay, Phase 5 (AID 2283600). An outline of the steps: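 Workflow: seed 4000 cells per well, wait 5 h, add compounds (DMSO, 217-fold dilution), incubate 16 h, load CCF4-AM 2 h, add CellTiter-Glo, read luminescence after 30 min.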
For test [18], the target named is Retinoic acid receptor RXR-alpha (Homo sapiens) (UniProt P19793). Nature of the test: ATG_RXRa_TRANS: Attagene TRANS-FACTORIAL HepG2 Assay for human Retinoid X Receptor alpha (RXRa) (AID 2283012). An outline of the steps: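 Measures exogenous chimeric NR-GAL4 activity in transfected HepG2 liver cells after 24 h of dosing. Induced reporter mRNA was detected by RT-PCR with capillary electrophoresis, and gain of signal was analysed against DMSO.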

Test [19] can be described thus: ATG_AP_1_CIS: Attagene CIS-FACTORIAL HepG2 Assay for human Activator Protein 1 (AP-1) (AID 2282931; active = hit-call score of the fitted dose curve at least 0.9, where 1 is the maximum; inactive = score below 0.9). To be noted: HepG2 Attagene cis-factorial AP-1 reporter mRNA; actives raise or lower the signal. In short, it runs like this: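 We transfected HepG2 cells transiently with a set of cis-regulated reporter transcription units, dosed them for 24 h, and quantified reporter mRNA via RT-PCR and capillary electrophoresis, scoring gain or loss of signal relative to DMSO.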

A short description of test [20]: ACEA_ER_AUC_viability: ACEA Biosciences xCELLigence Real-Time Cell Analysis on Estrogen Receptor Agonism for Viability (AID 2283782).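 Also: hit means loss of impedance signal meaning reduced cell growth or viability.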 An outline of the steps:
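Continuous-exposure impedance cell analysis uses T-47D cells in charcoal-stripped serum, eight 1:4 dilutions topping at 100 uM final, biological duplicate. Area under the growth curve at 80 h is fitted against DMSO baseline.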

Records with an inconclusive call do not appear. Where a structure was tested more than once in an assay, its records may differ in their call. The source made the active and inactive calls. The calls were made as follows, unless noted: active = hit-call score of the fitted dose curve at least 0.9, where 1 is the maximum; inconclusive = response in the unintended direction; inactive = score below 0.9.

Chain of Peroxisome proliferator-activated receptor gamma (Homo sapiens) (P37231 whole entry, looked up, the tested form may be a part): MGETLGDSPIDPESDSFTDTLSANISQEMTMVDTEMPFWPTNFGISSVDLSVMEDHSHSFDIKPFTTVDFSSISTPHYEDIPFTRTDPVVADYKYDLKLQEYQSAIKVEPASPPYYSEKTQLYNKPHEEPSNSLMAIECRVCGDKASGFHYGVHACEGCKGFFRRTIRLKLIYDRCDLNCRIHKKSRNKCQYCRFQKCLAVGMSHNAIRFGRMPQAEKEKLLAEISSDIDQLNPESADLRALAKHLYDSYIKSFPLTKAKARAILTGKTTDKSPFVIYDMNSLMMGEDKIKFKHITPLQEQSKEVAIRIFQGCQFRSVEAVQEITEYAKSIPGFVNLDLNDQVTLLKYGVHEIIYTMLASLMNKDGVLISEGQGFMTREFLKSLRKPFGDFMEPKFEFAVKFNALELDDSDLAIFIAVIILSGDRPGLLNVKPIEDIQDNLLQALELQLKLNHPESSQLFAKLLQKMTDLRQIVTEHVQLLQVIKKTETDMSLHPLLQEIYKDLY
Chain of Hypoxia-inducible factor 1-alpha (Homo sapiens) (Q16665 whole entry, looked up): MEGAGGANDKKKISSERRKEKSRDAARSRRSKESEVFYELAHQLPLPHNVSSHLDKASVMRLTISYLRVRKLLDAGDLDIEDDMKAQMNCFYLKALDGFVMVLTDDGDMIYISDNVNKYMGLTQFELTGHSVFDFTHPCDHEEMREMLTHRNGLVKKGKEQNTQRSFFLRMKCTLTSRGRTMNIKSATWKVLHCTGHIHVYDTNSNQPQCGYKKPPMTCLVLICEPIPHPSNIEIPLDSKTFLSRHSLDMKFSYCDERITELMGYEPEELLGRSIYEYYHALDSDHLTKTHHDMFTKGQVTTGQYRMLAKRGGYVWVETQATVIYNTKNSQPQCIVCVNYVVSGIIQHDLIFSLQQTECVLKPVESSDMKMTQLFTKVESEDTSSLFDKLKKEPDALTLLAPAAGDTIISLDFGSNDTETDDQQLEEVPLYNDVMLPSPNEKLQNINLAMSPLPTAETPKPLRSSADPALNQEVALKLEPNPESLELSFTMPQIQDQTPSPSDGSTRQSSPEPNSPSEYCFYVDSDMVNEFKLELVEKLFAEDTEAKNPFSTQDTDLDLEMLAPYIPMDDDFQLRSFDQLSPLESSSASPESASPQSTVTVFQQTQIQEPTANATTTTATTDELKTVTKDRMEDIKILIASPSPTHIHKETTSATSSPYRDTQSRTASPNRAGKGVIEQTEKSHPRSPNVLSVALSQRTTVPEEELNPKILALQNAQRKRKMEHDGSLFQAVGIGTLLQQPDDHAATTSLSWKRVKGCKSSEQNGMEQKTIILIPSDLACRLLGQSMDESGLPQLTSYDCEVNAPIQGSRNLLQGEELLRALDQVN
Chain of human Retinoid X Receptor beta (RXRb), RXRB (gene 6257) (P28702 whole entry, looked up, the tested form may be a part): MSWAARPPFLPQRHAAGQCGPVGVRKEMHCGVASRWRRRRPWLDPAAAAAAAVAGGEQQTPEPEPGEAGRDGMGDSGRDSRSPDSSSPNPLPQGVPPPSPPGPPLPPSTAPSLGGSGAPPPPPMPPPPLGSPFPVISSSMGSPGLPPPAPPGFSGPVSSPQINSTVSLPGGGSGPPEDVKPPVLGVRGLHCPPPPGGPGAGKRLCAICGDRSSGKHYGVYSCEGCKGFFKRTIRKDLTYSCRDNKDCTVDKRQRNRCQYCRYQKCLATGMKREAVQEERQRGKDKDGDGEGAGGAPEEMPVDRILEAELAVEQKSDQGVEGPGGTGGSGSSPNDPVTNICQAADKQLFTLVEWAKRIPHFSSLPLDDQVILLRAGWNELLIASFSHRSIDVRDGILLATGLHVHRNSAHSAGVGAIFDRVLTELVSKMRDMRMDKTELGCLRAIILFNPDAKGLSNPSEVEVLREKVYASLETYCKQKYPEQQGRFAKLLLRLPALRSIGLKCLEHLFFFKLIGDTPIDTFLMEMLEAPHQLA
Chain of Cellular tumor antigen p53 (Homo sapiens) (P04637 whole entry, looked up): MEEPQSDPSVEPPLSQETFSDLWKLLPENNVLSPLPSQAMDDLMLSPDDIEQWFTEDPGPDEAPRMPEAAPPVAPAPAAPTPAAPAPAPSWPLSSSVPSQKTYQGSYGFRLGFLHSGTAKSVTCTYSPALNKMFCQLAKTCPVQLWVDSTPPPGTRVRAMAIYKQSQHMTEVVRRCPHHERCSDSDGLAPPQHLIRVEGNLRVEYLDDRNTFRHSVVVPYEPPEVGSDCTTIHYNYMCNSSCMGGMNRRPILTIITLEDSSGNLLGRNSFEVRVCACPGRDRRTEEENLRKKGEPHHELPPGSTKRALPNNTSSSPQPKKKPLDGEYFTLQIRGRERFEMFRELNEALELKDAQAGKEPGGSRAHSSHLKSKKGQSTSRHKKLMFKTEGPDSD
Chain of Retinoic acid receptor RXR-alpha (Homo sapiens) (P19793 whole entry, looked up, the tested form may be a part): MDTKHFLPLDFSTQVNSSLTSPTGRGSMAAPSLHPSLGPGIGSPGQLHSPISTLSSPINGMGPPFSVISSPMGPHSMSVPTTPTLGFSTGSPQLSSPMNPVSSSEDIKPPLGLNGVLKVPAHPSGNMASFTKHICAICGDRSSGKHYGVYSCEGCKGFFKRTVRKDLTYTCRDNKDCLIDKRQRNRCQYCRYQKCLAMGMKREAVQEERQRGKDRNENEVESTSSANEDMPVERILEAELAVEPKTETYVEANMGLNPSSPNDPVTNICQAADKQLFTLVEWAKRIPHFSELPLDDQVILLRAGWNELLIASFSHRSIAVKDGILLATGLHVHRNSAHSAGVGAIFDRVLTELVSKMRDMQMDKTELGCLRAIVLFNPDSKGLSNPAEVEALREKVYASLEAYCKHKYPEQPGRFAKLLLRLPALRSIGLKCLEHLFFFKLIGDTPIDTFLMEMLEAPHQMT
Chain of Aryl hydrocarbon receptor (Homo sapiens) (P35869 whole entry, looked up): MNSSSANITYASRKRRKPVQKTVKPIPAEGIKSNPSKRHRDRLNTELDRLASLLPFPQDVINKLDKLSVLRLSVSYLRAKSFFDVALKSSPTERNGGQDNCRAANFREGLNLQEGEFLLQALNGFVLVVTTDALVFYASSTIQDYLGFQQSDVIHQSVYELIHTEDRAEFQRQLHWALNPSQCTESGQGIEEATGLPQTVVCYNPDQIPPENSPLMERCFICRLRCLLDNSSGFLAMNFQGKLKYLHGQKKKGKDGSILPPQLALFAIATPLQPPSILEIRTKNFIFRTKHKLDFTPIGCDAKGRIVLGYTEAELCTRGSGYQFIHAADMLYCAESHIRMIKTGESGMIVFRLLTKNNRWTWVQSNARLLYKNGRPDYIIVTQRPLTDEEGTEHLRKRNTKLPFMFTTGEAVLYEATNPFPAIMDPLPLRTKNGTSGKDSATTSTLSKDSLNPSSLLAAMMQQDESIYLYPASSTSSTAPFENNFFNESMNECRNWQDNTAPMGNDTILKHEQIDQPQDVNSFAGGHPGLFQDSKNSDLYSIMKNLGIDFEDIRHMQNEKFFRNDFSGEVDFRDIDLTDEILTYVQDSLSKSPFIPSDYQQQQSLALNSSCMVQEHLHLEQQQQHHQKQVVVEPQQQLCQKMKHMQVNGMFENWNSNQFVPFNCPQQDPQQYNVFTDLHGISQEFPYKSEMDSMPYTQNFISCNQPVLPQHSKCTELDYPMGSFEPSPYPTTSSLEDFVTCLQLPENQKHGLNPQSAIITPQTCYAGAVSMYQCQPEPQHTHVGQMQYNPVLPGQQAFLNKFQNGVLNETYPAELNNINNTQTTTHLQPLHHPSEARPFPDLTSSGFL

As for `CNC(=N[N+](=O)[O-])NCC1CCOC1` (stereo not given), the molecule was called inactive in test [1], in test [2], in test [3], in [4], in test [5] and in test [6]. The result in test [7], in test [8], in test [9], in [10] and in test [11] was inactive.
For the molecule `Cc1ccc(N(SC(F)(Cl)Cl)S(=O)(=O)N(C)C)cc1`, the outcome in [1], in test [2], in test [3], in test [5], in test [7] and in test [8] was inactive. Besides, the result in test [14], in [15], in test [16], in test [10] and in [17] was inactive. The results for the AC50 in test [12], in [13] and in [11] were 11.1 µM (active), 11.1 µM (active) and 44.8 µM (active), respectively.
For `CCc1cc(C)cc(CC)c1-c1c(OC(=O)C(C)(C)C)n2n(c1=O)CCOCC2`, the outcome in test [1], in test [2], in test [3], in test [4], in [12] and in test [13] was inactive. In addition, the result in test [6], in [8], in [14] and in [18] was inactive.
`C=CCO`: the molecule was called inactive in test [1], in test [19], in test [2], in test [4], in test [12] and in test [5]. The outcome in [6], in [8], in test [9], in [16], in test [10] and in [17] was inactive. Moreover, the result in test [11] was inactive.
Take `CCC(=O)c1ccc(Cl)cc1`: the molecule was classed as inactive in test [1], in test [3], in [4], in [12], in test [5] and in test [13]. Also, the result in test [7], in test [8], in test [9], in [18], in [15] and in [20] was inactive.
Turning to `c1ccc(Nc2ccc3ccccc3c2)cc1`, the AC50 was 115 µM (active) in test [19]; 39.8 µM (active) in test [13]; 18 µM (active) in [14]; 74.9 µM (active) in [16]; 73.5 µM (active) in test [11]; 87.1 µM (active) in [20]. The result in test [2], in test [3], in [4], in test [12], in test [5] and in test [6] was inactive. Further, the result in test [7], in test [8], in test [18], in [16], in test [10] and in test [17] was inactive. The result in test [11] was inactive.
Take `CCCCCCCCCCCC#N`: the result in test [1], in test [4], in test [5], in test [13], in test [6] and in test [8] was inactive. Also, the result in test [18], in test [16], in [10], in test [11] and in [20] was inactive. Besides, the AC50 in test [19] is 73.6 µM (active); in test [9], 169 µM (active); in [14] it was 80.6 µM (active); in test [15], 44.5 µM (active).
Take `CSc1nc(N=[N+]=[N-])nc(NC(C)C)n1`: the molecule was classed as inactive in [1], in test [19], in test [3], in test [12], in [5] and in test [13]. For the same molecule, the molecule was classed as inactive in [6], in [8], in test [9], in test [15], in test [10] and in [11]. Further, the AC50 in test [14] was 15.4 µM (active).
For the molecule `C=COCCCl`, the molecule was called inactive in test [1], in [2], in test [3], in test [4], in test [5] and in test [13]. Besides, the outcome in [6], in [7], in test [8], in test [18], in [15] and in [20] was inactive. In [12], the AC50 is 48.5 µM (active).

One may read the AC50 as the concentration giving half of the maximal activity seen.
